# Assay outcomes (PubChem BioAssay)
# Shown are actives, neighbours in structure and some others; about 19% of the full set was active somewhere.
# KB-3-1 tox – qHTS assay for MDR1-selective chemotherapeutics: Primary screen using the parental adenocarcinoma cell KB-3-1; KB-3-1 viability, CellTiter-Glo ATP luminescence, 72 h; Potency, µM (highest dose often 46.1 µM), actives largely listed as cytotoxic; 400,000 compounds, 1.4% hits; also: nearly all actives have a fitted effect of over 60% in size
#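 Cells are dispensed, compounds pinned in, plates held at 37 °C for 72 h, then CellTiter-Glo is added and luminescence read after 10 minutes. Cell line: parental KB-3-1 in phenol-red-free DMEM, 10% FBS.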
# HT1080-NT tox – qHTS for induction of synthetic lethality in tumor cells producing 2HG: qHTS for the HT-1080-NT fibrosarcoma cell line; HT-1080-NT fibrosarcoma viability, CellTiter-Glo ATP luminescence, 48 h; Potency, µM (series often up to 46.1 µM), for inactives: at the highest dose activity, negative = less viability, hits mostly cytotoxic; 360,000 compounds, 1.6% hits;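 also: NT is the 2HG producing partner of a matched IDH1 knockdown line; 0% = DMSO-treated cells and -100% = media-only wells without cells; nearly all actives have a fitted effect of over 55% in size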
#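 HT-1080-NT; 750 cells/well; 5% FBS RPMI; 48 h compound, 37 degrees C; CellTiter-Glo luminescence; curve fitting and curve-class assignment.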
# DT40 TDP1 no CPT – qHTS for Inhibitors of human tyrosyl-DNA phosphodiesterase 1 (TDP1): qHTS in cells in absence of CPT; Potency, µM (doses to about 46.2 µM), inactives show at the top dose activity change, negative = growth inhibition, usual class: inhibitors; AID 686978, 2013; 420,000 compounds, 15% hits; DT40 Tdp1-/- hTDP1 cells, no CPT, ATP luminescence, 48 h; also: nearly all actives have a fitted effect of over 55% in size
#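 Readout: luminescence from CellTiter-Glo after 30 min in the dark at RT. Cells: DT40 Tdp1-/- with stable hTDP1, 400/well. Exposure: compounds alone, ≥48 hr, 37 °C.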
# KB-V1 MDR tox – qHTS assay for MDR1-selective chemotherapeutics: Primary screen using the drug-selected MDR subline cells KB-V1; Potency, µM (series often up to 46.1 µM), most hits filed as cytotoxic; AID 1347076, 2019; KB-V1 MDR cells viability, CellTiter-Glo, 72 h; 400,000 compounds, 3.4% hits; also: nearly all actives have a fitted effect of over 60% in size
#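 Following 72 h at 37 degrees C with compound, KB-V1 cell viability was read by CellTiter-Glo luminescence, medium being phenol-red-free DMEM plus 10% FBS; concentration-response parameters came from normalized, curve-fitted qHTS data.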
# HT1080 IDH1KD tx – qHTS for induction of synthetic lethality in tumor cells producing 2HG: qHTS for the HT-1080-IDH1KD cell line | HT-1080 IDH1 knockdown viability, ATP luminescence, 48 h | Potency, µM (highest dose often 46.1 µM), for inactives: top-dose activity, negative = toxicity, actives largely listed as cytotoxic | AID 686971, 2013 | 360,000 compounds, 2% hits;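 also: 0% = DMSO wells and -100% = cell-free medium wells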
#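 Assay cells: HT-1080 with IDH1 knockdown, 750 per well, RPMI/5% FBS. Exposure: 48 h at 37 °C following 2 h pre-incubation. Read: CellTiter-Glo luminescence; fitted concentration-response, curve class assigned.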
# DT40 TDP1 CPT – qHTS for Inhibitors of human tyrosyl-DNA phosphodiesterase 1 (TDP1): qHTS in cells in presence of CPT; Potency, µM (doses to about 46.2 µM), for inactives: at the highest dose activity change, negative = growth inhibition, actives largely listed as inhibitors; 420,000 compounds, 12% hits; chicken DT40 Tdp1-/-;hTDP1 cells + 20 nM CPT, ATP luminescence, 48 h; AID 686979, 2013; also: nearly all actives have a fitted effect of over 55% in size
#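 Chicken DT40 Tdp1-/- cells complemented with human TDP1, 400 cells/well, exposed to compounds plus 20 nM camptothecin for at least 48 h at 37 C; viability read as ATP content by CellTiter-Glo luminescence.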
# Numbers without * were called inactive; i = inactive; ? = inconclusive; · = no result given; [ ] = dose if it differs, or a comment. Calls follow the shape of the dose curve; as a rule, active = well fitted curve in the direction sought with a large enough effect; inconclusive = small, poorly fitted or top-dose-only effect, or another doubt; inactive = no such curve, though single readings can be large; an effect the other way counts as inactive or inconclusive. Unless noted, % is scaled to controls: 0 for no effect and ±100 for the full control effect; potency is read from the fitted curve at half-maximal effect.
SMILES,KB-3-1 tox,HT1080-NT tox,DT40 TDP1 no CPT,KB-V1 MDR tox,HT1080 IDH1KD tx,DT40 TDP1 CPT
O=C(CSc1nnc(-c2cccs2)o1)Oc1ccccc1Cl,i,·,-1%,?,·,-15%
O=C(O)CCC(=O)Nc1ccc(SSc2ccc(NC(=O)CCC(=O)O)cc2)cc1,i,12%,-1%,i,12%,9%
CN(C)c1ccc(-c2csc(C(C)(O)c3cccc(F)c3)n2)cc1 (stereo not drawn),i,26µM*,21µM*,?,?,13µM*
COc1ccc(NC(=S)Nc2ccc(Oc3ccccc3)cc2)cc1,i,-6%,?,i,-8%,23µM*
CC(C)(C)S(=O)N1Cc2cc(C(=O)NCc3ccc4c(c3)OCO4)nc(-c3cccc(-c4ccccc4)c3)c2[C@@H]1CCO (stereo partly drawn),i,-1%,?,i,1%,23µM*
COc1cccc2c1C(=O)c1c(O)c3c(c(O)c1C2=O)CC(O)(C(C)=O)CC3OC1CC(O)C(O)C(C)O1 (stereo not drawn),?,?,0.82µM*,?,23µM*,1.2µM*
CN(C)S(=O)(=O)c1cccc(C(=O)Nc2cc(Cl)cc(Cl)c2)c1,i,?,18µM*,?,?,?
COc1cc(OC)c(-c2nn3c(-c4ccco4)nnc3s2)cc1OC,?,-5%,15µM*,?,-12%,?
CCn1nc(C)c(C2C(C#N)=C(N)OC3=C2C(=O)CC(C)(C)C3)c1C (stereo not drawn),i,-2%,-6%,i,1%,-4%
CC(=O)c1ccc(Nc2nc(C(N)Cc3ccc(Cl)cc3)cs2)cc1 (stereo not drawn),?,23µM*,?,i,?,18µM*
Cc1cccc(NC(=S)N=Nc2c(O)n(C)c3ccc(S(=O)(=O)N4CCOCC4)cc23)c1,?,-7%,3.3µM*,0.73µM*,-26%,3.7µM*
O=c1c2ccccc2nc(-c2ccccc2Cl)n1O,i,11%,-10%,i,13%,12%
COc1ccc(-c2ccc([C@H]3[C@H]4C=CC[C@@H](C)[C@@H]4C(=O)N3Cc3ccccc3)c(F)c2)cc1,i,?,21µM*,i,?,?
COc1ccc(C2=NS(=O)(=O)N(C)C(C(=O)NC3CCCCC3)=C2)cc1OC,i,2%,18µM*,i,8%,9.2µM*
CCN(c1ccccc1)S(=O)(=O)c1ccc(Cl)c(NC(=O)CN(C)Cc2cccc(F)c2)c1,?,-1%,18µM*,16µM*,-15%,16µM*
C=CCOc1c(Br)cc(CNc2ccc3[nH]c(=O)[nH]c3c2)cc1OCC,i,-21%,?,i,-21%,?
CCC/C(=C1/c2ccccc2C(=O)N1c1ccccc1)c1ccc(O[C@@H]2CCCCO2)cc1,?,13%,16µM*,i,2%,?
COc1cccc(CNC(=O)CN(C)S(=O)(=O)c2ccc3[nH]c4c(c3c2)CCCC4)c1,i,·,?,i,·,?
COc1ccc(C(=O)NNC(=O)CN2CCN(c3nc(-c4ccccc4)cs3)CC2)cc1,i,-15%,6%,i,-11%,?
CCOC(=O)C(CC)Sc1nnc(COc2ccc(C)cc2)n1-c1ccccc1 (stereo not drawn),i,-18%,?,i,-4%,21µM*
Cc1cc(C)c(-c2csc(-c3cc4ccccc4oc3=O)n2)cc1C,i,·,?,i,·,-27%
COc1ccccc1NC(=O)Cn1cc(C(=O)C(=O)N2CCOCC2)c2ccccc21,·,-1%,-10%,·,-1%,?
C=CCc1ccccc1OCC(O)CN(C(C)C)C(C)C (stereo not drawn),i,-6%,23µM*,i,-1%,-24%
COC(=O)c1c(NC(=O)CN2CCCc3ccccc32)sc(C)c1C,i,-6%,?,?,-22%,21µM*
CCCCNC(=O)C(NC(=O)c1ccc2ccccc2c1)C(=O)c1ccccc1 (stereo not drawn),i,-23%,-27%,?,?,?
SMILES,KB-3-1 tox,HT1080-NT tox,DT40 TDP1 no CPT,KB-V1 MDR tox,HT1080 IDH1KD tx,DT40 TDP1 CPT
COc1cc(NC(=O)c2nnn(CC(=O)Nc3ccccc3)c2N)cc(OC)c1,·,·,-8%,·,·,6%
COc1ccc(OCC(=O)N/N=C/c2cccn2-c2cccc(C(=O)O)c2)cc1,i,3%,-18%,i,5%,-8%
NC(=O)/C=C/C(=O)Nc1ccc(Cl)cc1,i,-2%,8.2µM*,i,?,3.3µM*
Cc1ccc(O)c(-c2cc(-c3ccccc3F)[nH]n2)c1,?,23µM*,?,i,21µM*,?
COc1ccccc1CNC(=O)c1cc(-c2ccccc2C)nn1CC1CC(c2cccnc2)=NO1 (stereo not drawn),i,-1%,?,i,-3%,?
CCOC(=O)C1=C(CSc2nc3c(cc2C#N)CN(C)CC3)OC(N)=C(C#N)C1c1ccccc1 (stereo not drawn),i,0%,29µM*,i,5%,?
Cc1csc(N2CCCC2c2nc3cc(C(F)(F)F)ccc3n2CCOCCO)n1 (stereo not drawn),i,0%,?,i,-26%,9.2µM*
Cc1ccc(Cl)cc1NC(=O)CN(C)S(=O)(=O)c1ccc2c(c1)n(C)c(=O)c(=O)n2C,i,·,-9%,i,·,-11%
